# Assay results published in PubChem BioAssay (NCI).
# This is part of a sample that, as a whole, favours compounds with a hit. Of some 79,000 tested, about 15% had one in any assay. Calls of active or inactive are those of the source. No stated cut-off is given here; in the data, active means growth inhibition above about 70%; inactive means the rest. Where a SMILES comes first, the peptide text is derived from it. The star is where a group is joined. OSu = O=C1CCC(=O)N1O*; OBn = c1ccc(CO*)cc1; Bn = c1ccc(C*)cc1
# Key:
# [1] = NCI Yeast Anticancer Drug Screen. Data for the rad50 strain (AID 155);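 further: 0% = growth of vehicle-only cultures of the same strain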; conditions: S. cerevisiae rad50 strain growth inhibition, hits give high values
# Method in brief: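 A DNA repair-deficient yeast mutant serves as the test organism; compound-induced growth inhibition is calculated against vehicle-treated cells.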
# [2] = NCI Yeast Anticancer Drug Screen. Data for the mec2-1 strain (AID 157); conditions: S. cerevisiae mec2-1 strain, hits give high values
# Method in brief: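 Compounds were applied to mec2-1 yeast cells. Their growth was then compared with that of vehicle-treated cultures to give growth inhibition.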
# [3] = NCI Yeast Anticancer Drug Screen. Data for the sgs1 mgt1 strain (AID 161);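 further: 0% = growth of cultures given vehicle only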; conditions: S. cerevisiae sgs1 mgt1 strain, hits give high values
# Method in brief: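 Yeast cells carrying a defined DNA-repair defect were exposed to test compounds. Growth inhibition was measured relative to vehicle-treated controls.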
# [4] = NCI Yeast Anticancer Drug Screen. Data for the cln2 rad14 strain (AID 165);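 further: 0% = growth equal to vehicle treated cultures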; conditions: S. cerevisiae cln2 rad14 strain, hits give high values
# Method in brief: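 Strain: cln2 rad14 yeast, altered in cell cycle control and DNA damage repair. Read-out: growth inhibition vs vehicle.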
# [5] = NCI Yeast Anticancer Drug Screen. Data for the bub3 strain (AID 167); conditions: S. cerevisiae bub3 mutant strain, hits give high values
# Method in brief: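 Inhibition values come from growth of compound-treated mutant yeast normalised to vehicle-treated controls.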
# [6] = NCI Yeast Anticancer Drug Screen. Data for the mlh1 rad18 strain (AID 175); conditions: S. cerevisiae mlh1 rad18 strain growth inhibition, hits give high values
# Method in brief: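 A repair-deficient yeast strain is exposed to test compound, and growth is scored relative to vehicle-treated controls.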
# [7] = at 5.0 µM (retest, dose inferred, filed as 0.5)
# [8] = at 50.0 µM (retest, dose inferred, filed as 5.0)
SMILES,"growth inhibition [1, 7]","growth inhibition [1, 8]",growth inhibition ([1]; at 50.0 µM),"growth inhibition [2, 7]","growth inhibition [2, 8]",growth inhibition ([2]; at 50.0 µM),"growth inhibition [3, 7]","growth inhibition [3, 8]",growth inhibition ([3]; at 50.0 µM),"growth inhibition [4, 7]","growth inhibition [4, 8]",growth inhibition ([4]; at 50.0 µM),"growth inhibition [5, 7]","growth inhibition [5, 8]",growth inhibition ([5]; at 50.0 µM),"growth inhibition [6, 7]","growth inhibition [6, 8]",growth inhibition ([6]; at 50.0 µM)
COC(=O)c1ccc(NN)cc1,12% (inactive),39% (inactive),65.8% (inactive),4% (inactive),19% (inactive),61% (inactive),3% (inactive),17% (inactive),36.1% (inactive),3% (inactive),42% (inactive),46.1% (inactive),3% (inactive),85% (active),86% (active),4% (inactive),42% (inactive),40.9% (inactive)
Oc1cc(F)cc2cccnc12,43% (inactive),92% (active),92.3% (active),46% (inactive),91% (active),94.3% (active),99% (active),99% (active),94.1% (active),88% (active),100% (active),92.5% (active),100% (active),100% (active),93.3% (active),42% (inactive),99% (active),91.3% (active)
CC(CC(=O)c1ccc2sc3ccccc3c2c1)C(=O)O (configuration not stated),6% (inactive),35% (inactive),58.4% (inactive),-4% (inactive),47% (inactive),33.6% (inactive),14% (inactive),62% (inactive),49.2% (inactive),-2% (inactive),24% (inactive),60.4% (inactive),-2% (inactive),21% (inactive),27.3% (inactive),15% (inactive),59% (inactive),56.8% (inactive)
O=C(c1ccc([N+](=O)[O-])cc1)c1[nH]c2ccccc2c(=O)c1-c1ccccc1,-2% (inactive),96% (active),98% (active),14% (inactive),99% (active),99% (active),0% (inactive),99% (active),98.6% (active),-3% (inactive),95% (active),98.6% (active),-2% (inactive),98% (active),98.7% (active),25% (inactive),99% (active),99% (active)
CC(C)(Br)C(Br)C(=O)C(Br)C(C)(C)Br (configuration not stated),-1% (inactive),8% (inactive),52.2% (inactive),-2% (inactive),26% (inactive),48.6% (inactive),-4% (inactive),31% (inactive),63.6% (inactive),-2% (inactive),15% (inactive),-7.9% (inactive),-2% (inactive),40% (inactive),19.6% (inactive),-1% (inactive),31% (inactive),69% (inactive)
O=c1c(Cc2c[nH]c3ccccc23)coc2ccccc12,0% (inactive),95% (active),24.2% (inactive),8% (inactive),91% (active),7.85% (inactive),3% (inactive),84% (active),51.1% (inactive),10% (inactive),92% (active),-69.5% (inactive),9% (inactive),98% (active),14.1% (inactive),0% (inactive),95% (active),21.8% (inactive)
O=C(Oc1cccc2cccnc12)c1cccnc1,93% (active),98% (active),93.5% (active),58% (inactive),99% (active),99.2% (active),89% (active),99% (active),98% (active),43% (inactive),94% (active),92.2% (active),97% (active),98% (active),97.8% (active),82% (active),98% (active),97.5% (active)
CCCCN(CCCC)CCC(=O)c1ccc2c(ccc3ccccc32)c1,19% (inactive),99% (active),96.3% (active),7% (inactive),99% (active),95.5% (active),20% (inactive),99% (active),98.8% (active),21% (inactive),99% (active),87% (active),47% (inactive),98% (active),99% (active),12% (inactive),99% (active),98.8% (active)
[Cl][Sn]([CH2][CH2][Sn]([Cl])([c]1ccccc1)[c]1ccccc1)([c]1ccccc1)[c]1ccccc1,99% (active),98% (active),94.5% (active),99% (active),97% (active),92.2% (active),99% (active),97% (active),95.2% (active),97% (active),96% (active),87.5% (active),96% (active),98% (active),90.9% (active),99% (active),98% (active),94.2% (active)
O=S(=O)(O)CNc1cc(Cl)cc(Cl)c1,34% (inactive),78% (active),13.9% (inactive),9% (inactive),28% (inactive),-5% (inactive),1% (inactive),17% (inactive),2.3% (inactive),4% (inactive),16% (inactive),-53.4% (inactive),6% (inactive),85% (active),2.1% (inactive),8% (inactive),33% (inactive),41.8% (inactive)
CCOc1ccccc1C(=O)Nc1cc(C)nn1-c1ccccc1,5% (inactive),4% (inactive),29.4% (inactive),7% (inactive),4% (inactive),99.2% (active),7% (inactive),6% (inactive),99.4% (active),0% (inactive),-1% (inactive),98.8% (active),-1% (inactive),-3% (inactive),99.3% (active),-1% (inactive),0% (inactive),99.5% (active)
CN(C)Cc1cc(C(C)(C)C)cc(C2CCCCC2)c1O,2% (inactive),58% (inactive),66.4% (inactive),-9% (inactive),66% (inactive),38.5% (inactive),-1% (inactive),95% (active),74.3% (active),-4% (inactive),8% (inactive),61.7% (inactive),-6% (inactive),40% (inactive),71.8% (active),1% (inactive),94% (active),92.4% (active)
O=C(Nc1ccccc1)C(F)(F)C(F)(F)C(F)(F)F,6% (inactive),2% (inactive),12.6% (inactive),-1% (inactive),-24% (inactive),12.7% (inactive),17% (inactive),14% (inactive),-0.35% (inactive),5% (inactive),5% (inactive),26.1% (inactive),15% (inactive),27% (inactive),-1% (inactive),5% (inactive),28% (inactive),11.6% (inactive)
O=C1NN=C(c2ccc(Cl)cc2)CC1C1C(=O)N(c2ccccc2)N=C1c1ccccc1 (configuration not stated),96% (active),96% (active),98.5% (active),96% (active),98% (active),98.9% (active),95% (active),98% (active),99.3% (active),88% (active),97% (active),96.3% (active),97% (active),95% (active),97.8% (active),97% (active),96% (active),98.3% (active)
C/C(=N/NC(N)=O)c1ccc(Cl)s1,0% (inactive),-1% (inactive),12.9% (inactive),23% (inactive),-3% (inactive),5% (inactive),-1% (inactive),0% (inactive),-4.35% (inactive),-8% (inactive),-3% (inactive),52.9% (inactive),-2% (inactive),-7% (inactive),9.4% (inactive),-5% (inactive),-1% (inactive),1.6% (inactive)
Oc1ccc2c(c1O)/C(=C/C=NCC1(O)OCC(O)C(O)C1O)C=N2 (configuration not stated),2% (inactive),-7% (inactive),67.3% (inactive),5% (inactive),-7% (inactive),67.4% (inactive),4% (inactive),1% (inactive),88.4% (active),0% (inactive),-9% (inactive),83.5% (active),2% (inactive),-3% (inactive),48.3% (inactive),2% (inactive),-2% (inactive),77% (active)
CC(C)CC(NC(=O)C(N)CCC(=O)OCc1ccccc1)C(=O)NC(COCc1ccccc1)C(=O)NC(Cc1ccccc1)C(=O)ON1C(=O)CCC1=O (configuration not stated) (H-E(OBn)LS(Bn)F-OSu; configuration not given here),54% (inactive),66% (inactive),81.7% (active),48% (inactive),74% (active),84.6% (active),48% (inactive),81% (active),83.1% (active),41% (inactive),71% (active),86.7% (active),42% (inactive),81% (active),80.8% (active),60% (inactive),79% (active),79% (active)
O=S(=O)(c1ccc(NC(=S)NCc2ccncc2)cc1)N1CCCCC1,-30% (inactive),-2% (inactive),15.5% (inactive),-11% (inactive),-43% (inactive),-13.6% (inactive),-14% (inactive),-13% (inactive),10.7% (inactive),2% (inactive),16% (inactive),5.3% (inactive),-31% (inactive),-18% (inactive),9.35% (inactive),-27% (inactive),-8% (inactive),6.9% (inactive)
O=C(c1ccccc1)C1C(c2ccccc2)OP(c2ccccc2)(c2ccccc2)(c2ccccc2)C1c1ccccc1 (configuration not stated),83% (active),99% (active),99.7% (active),96% (active),99% (active),99.8% (active),83% (active),100% (active),99.8% (active),56% (inactive),99% (active),99.5% (active),80% (active),99% (active),99.6% (active),84% (active),99% (active),99.8% (active)
